# About 1,200 (3.2%) of roughly 38,000 compounds showed an effect of 50% or more. The median lay at about -58%. The sample holds strong results, similar compounds and a random draw of the others, so the mix is not that of the screen.
# System: Plasmodium falciparum
# Assay: Calibr Malaria Delayed Death Assay SOP
# Format: functional, organism-based
# Parameters: scale not given: in the data most compounds retested in dose-response had high values
# Details: concentration 4.99e-06 (unit not given; other assays of the set use mol/L)
row,SMILES,Percent Effect
1,O=C(NCc1cc2n(n1)CCCNC2)C1(c2ccccc2)CCCCC1,72.51%
2,CCN1CCN(S(=O)(=O)c2cc(C)c(Cl)cc2C)CC1,16.43%
3,CCOc1ccc(Cl)cc1C(C(=O)O)N1CCCC1 (stereo unspecified),-0.3366%
4,COc1ncccc1C(=O)N1CC[C@H]2C[C@H](c3noc(C)n3)O[C@@H]2C1,-68.36%
5,COc1cc(F)ccc1N1CCN(Cc2nnc(C3CC3)o2)CC1,-5.241%
6,Fc1ccc(CN2C[C@@H]3OCCN(CCN4CCCC4)[C@@H]3C2)cc1.O=C(O)C(F)(F)F.O=C(O)C(F)(F)F.O=C(O)C(F)(F)F,-79.23%
7,C[C@@H]1CN(C2(C(=O)N3CCNCC3)Cc3ccccc3C2)C[C@H](C)O1,61.74%
8,CC(C)COCCC(=O)NCCC(=O)N1CCN(c2ccccn2)CC1,-146.7%
9,O=C(COCC(=O)N(c1ccccc1)c1ccccc1)N1CCOCC1,-115.4%
10,O=C(CNCC1(O)CCCN(Cc2cccc(F)c2F)C1=O)NC1CC1 (stereo unspecified),-101.8%
11,CCOCC1CN(C(=O)c2cccc(C)n2)Cc2cnn(C)c21 (stereo unspecified),-41.72%
12,N#CCSCCCN1CCN(C(=O)c2ccccc2F)CC1,-147%
13,O=S(=O)(c1cc2ccccc2o1)N1CCCC1,-30.68%
14,COc1cc(Cl)ccc1C(=O)N1CCCC(c2cc(C)[nH]n2)C1 (stereo unspecified),-107.6%
15,Cc1ccc(C)c(CSc2nnc([C@@H](N)C(C)C)o2)c1.Cl,-98.07%
16,Cc1noc(C)c1CN1CCN(CCN(C)C)c2ncccc2C1.O=C(O)C(F)(F)F.O=C(O)C(F)(F)F.O=C(O)C(F)(F)F,19.65%
17,Cc1cccc(-n2c(C)cc(=O)[nH]c2=O)c1C,-21.52%
18,CN(C)C(=O)N1CCC2(CC(=O)N(c3cccc(C#N)c3)C2)C1 (stereo unspecified),-56.91%
19,CC(NCC1CCN(CCO)CC1)c1ccc(C(F)(F)F)cc1 (stereo unspecified),88.54%
20,Fc1cccnc1N1CCC2(CNCCC2(F)F)C1 (stereo unspecified),45.04%
21,Fc1ccc(OCCCNC2=NCCN2)cc1.I,3.475%
22,CCC(NC(=O)C1CCN(C(C)C)CC1)c1cn2cccnc2n1 (stereo unspecified),-73.6%
23,Cc1ccc(CN2CCC3(CC2)CCN(Cc2ccco2)CC3)cc1.O=C(O)C(F)(F)F.O=C(O)C(F)(F)F,91.42%

row,SMILES,Percent Effect
1,CCCC(C)NCc1cccnc1N1CCN(c2ccccn2)CC1 (stereo unspecified),51.12%
2,O=C(Nc1nncs1)N1CCC(c2ccc(O)cc2)CC1,-154%
3,Cc1c(-c2cc(C(F)(F)F)nc(N3CCC(N)CC3)n2)cnn1C,19.65%
4,CCCS(=O)(=O)N1CC[C@@H]2[C@@H]1CC(=O)N2Cc1csc(C)n1,-243.1%
5,O=C(CCn1ccccc1=O)N1CCCC(COc2ccc(F)cc2)C1 (stereo unspecified),-62.32%
6,CS(=O)(=O)NC1CC2(CCN(CC3CC3)CC2)Oc2ccccc21.O=C(O)C(F)(F)F (stereo unspecified),-15.02%
7,CCn1cc(CN2CCCN(C3Cc4ccccc4C3)CC2)cn1,8.565%
8,Cc1cccc(N2Cc3nc(N4CCC(C)CC4)ncc3C2=O)c1,-105.8%
9,Cc1ccc(CNC(=O)C2CCNC(=O)C2)c(OCCC(C)C)c1 (stereo unspecified),-137.1%
10,Fc1ccc(CC2CCN(Cc3nccs3)CC2)cc1,0.00383%
11,CC(C)(C)OC(=O)NC1CCCN(Cc2cccc(O)c2)C1 (stereo unspecified),51.54%
12,CCC(Nc1nc(C)nc2onc(C)c12)c1cccs1 (stereo unspecified),19.14%
13,Cc1noc(C)c1CN1C[C@H]2CN(Cc3cccc(F)c3)C[C@H]2C1.O=C(O)C(F)(F)F.O=C(O)C(F)(F)F,53.22%
14,NC(=O)CN(CC(=O)NCc1cccc(Cl)c1)C1CCCC1,-61.22%
15,CC(C)c1n[nH]c(C(=O)Nc2ccncc2)c1Br,-170.8%
16,CN(C)C(=O)CN1CCC2(CCN(C(=O)N3CCCC3)CC2)C1=O,-157.2%
17,Cc1ccc(C)c(OC2CCN(C(=O)NCC(=O)N3CCCC3)CC2)c1,-83.87%
18,Nc1nc2c(c(N3CCCC(CN4CCCC4=O)C3)n1)CCNCC2 (stereo unspecified),-109.9%
19,CCOCC(O)CN1CCN(C(=O)c2ccc(OC)cc2)CC1 (stereo unspecified),-30.2%
20,CC(CNC1CCN(c2ccccn2)CC1)Oc1ccc(F)cc1 (stereo unspecified),47.69%
21,Cc1ccc(S(=O)(=O)N2CCCCC(N3CCN(C)CC3)C2)cc1F (stereo unspecified),37.26%
22,CC(=O)NC[C@@H]1C=C(C)[C@H](CC(=O)NCCN(C)C)C[C@H]1C(C)C,-26.76%
23,O=C(CCc1cc2n(n1)CCCN(CCc1ccccc1)C2)NC1CC1,-74.1%

row,SMILES,Percent Effect
1,O=C(Cc1ccccn1)N1C[C@H]2CN(Cc3ccccn3)C[C@H]2C1,-76.72%
2,CC(C)CC(=O)NCCCn1cncn1,-49.15%
3,CC1=C(CCN2CC[C@@H](N3CCC(O)CC3)[C@H](O)C2)C(C)(C)CCC1,-51.59%
4,NC(=O)C1CCN(C(=O)NC2CCN(CC3CCCC3)C2)CC1 (stereo unspecified),-59.5%
5,Cc1cc(CNCC2(O)CCOCC2)ccc1F,16.95%
6,COc1c(CNCCc2c[nH]c3cc(F)ccc23)c(C(C)C)nn1C,59.46%
7,CCn1nccc1CNc1nc(N)nc2c1nc(C)n2C,-33.19%
8,CN1[C@H](Cn2cccn2)C[C@@H]2CN(Cc3cccs3)CC[C@@H]21.O=C(O)C(F)(F)F.O=C(O)C(F)(F)F.O=C(O)C(F)(F)F,75.74%
9,c1csc(CN(Cc2ccsc2)CC2CCCO2)n1 (stereo unspecified),-152.6%
10,CCc1cccc(N2CCC(NC(=O)CCNC(N)=O)CC2)c1,-70%
11,CCn1cnnc1CNC(=O)c1cc(F)ccc1OC,-155.2%
12,CCN1CCCC2(CCN(Cc3nnc(C4CC4)o3)C2)C1=O (stereo unspecified),-40.49%
13,O=C(c1cc(Cl)c2c(c1)OCO2)N1CCN(c2cnccn2)CC1,-89.48%
14,Cc1ccc2cccc(S(=O)(=O)N(C)C3CCCN(C)C3)c2n1 (stereo unspecified),32.17%
15,COC(=O)NCCC(=O)NCC1(c2cccc(Cl)c2)CC1,-27.72%
16,CO[C@H]1CCN(C2CCC2)[C@@H]2CN(Cc3ccncc3)C[C@H]12.O=C(O)C(F)(F)F.O=C(O)C(F)(F)F.O=C(O)C(F)(F)F,-45.55%
17,COCCCC1(C(=O)O)CCCN(C(=O)c2ccc(Cl)cc2F)C1 (stereo unspecified),-104.4%
18,COc1cc(NC(=O)c2ccc(Cl)cc2F)c(C(=O)N(C)C)cc1OC,-107.3%
19,Cc1ccc2c(n1)N(CCn1cccn1)CCN(CC1CC1)C2.O=C(O)C(F)(F)F.O=C(O)C(F)(F)F,77.61%
20,Cn1cc(CNCCC(=O)NCc2ccccc2)c(-c2cccnc2)n1,-26.7%
21,CC(C)c1nn(C)c(N2CCOCC2)c1CNCc1cscn1,-74.61%
22,Cc1ncoc1C(=O)N1CC[C@@H](O)[C@@H](O)[C@H](N2CCC(F)(F)CC2)C1,-177.2%
23,CC(C)Oc1ncnc2c1CCN(Cc1ccoc1)CC2.O=C(O)C(F)(F)F,29.43%

row,SMILES,Percent Effect
1,CC(C)c1nccn1C1CCCN(C(=O)c2nccnc2N)C1 (stereo unspecified),-27.69%
2,CC(=O)N1CCCN(CC(C)(O)c2cccc(C(F)(F)F)c2)CC1 (stereo unspecified),-93.83%
3,Cc1cc(C)n2c(CCCNS(=O)(=O)c3cccs3)nnc2n1,-65.33%
4,COc1ccc(N2CCC(N3CCOC(C(F)(F)F)C3)CC2)cc1 (stereo unspecified),-105.9%
5,OC1=C2C(=Nc3n[nH]c(O)c3C2c2ccccc2Cl)CCC1 (stereo unspecified),-169.8%
6,Cc1ccc(C2(CN(C)Cc3sccc3C)CCNCC2)nc1,76.73%
7,CC(C)OCCC(=O)NCC(c1c(F)cccc1F)N(C)C (stereo unspecified),-18.53%
8,CC(=O)N1CCC2(CC1)CC(NC(=O)N(C)C)c1cc(C)ccc12 (stereo unspecified),-69.21%
9,COc1ccccc1CCNC(=O)N1CCC(n2cncn2)CC1,-50.18%
10,COc1cc(C2CC(=O)Nc3c2c(=O)[nH]n3C2CCCCC2)ccc1O (stereo unspecified),-62.17%
11,Fc1cnc(N2CC[C@@H](N3CCOCC3)[C@@H]2Cc2ccccc2)nc1,-55.08%
12,COc1cccc(CNCc2cccc(Cl)c2)c1O,84.59%
13,CCc1nnc(CN2CCCCC2Cn2cncn2)o1 (stereo unspecified),-69.23%
14,OC1(CN2CCCC2)CCCN(Cc2cnc(-c3ccccc3)nc2)C1 (stereo unspecified),13.01%
15,O=C(c1ccc(F)c(Cl)c1)N1C[C@@H]2CC[C@H](C1)N(Cc1ccccc1)C2,73.05%
16,O=C(c1cc2c(s1)CCCCC2)N1CCC(c2ncc[nH]2)CC1,-34.19%
17,O=c1[nH]c(NC2CCCC2)nc2nccc(-c3ccsc3)c12,67.56%
18,Cc1cc(NCCc2nc(C)cs2)nc(-c2cccnc2)n1,-152.4%
19,COCCNC(=O)NCc1cccc(-n2ccnc2)c1,-31.59%
20,CNS(=O)(=O)c1cccc(C(C)NCc2ccsc2)c1 (stereo unspecified),66.25%
21,Cc1cnn(CC2CN(Cc3nnc(C4CC4)n3C)CCO2)c1 (stereo unspecified),-158.8%
22,O=C(C1CC(c2ccccc2)=NO1)N1CCc2ccccc21 (stereo unspecified),-20.98%

# From ChEMBL document CHEMBL3988442, “University of Dundee, Small-Polar-MMV Screening Library” (2021)
